Screening data deposited in PubChem BioAssay by several laboratories.
CYP2C9 inh – inhibitors of human CYP2C9; P11712; 20% of 96,000 active; CYP2C9 Supersomes, luciferin-H conversion, luminescence; inhibition, % at 5 µM;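 active = blocking of liver enzyme CYP2C9 beyond about 50% at 5 µM, limit read from the data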
CYP2C19 activ – activators of human cytochrome P450 2C19 | P33261 | recombinant CYP2C19, luciferin-H EGE luminescence; stronger effect = higher value; 0 = fully inhibited enzyme, 1 = untreated enzyme | activation factor at 5 µM | 96,000 tested, under 10 active;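 active = activation factor of at least 2 at 5 µM in the primary screen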;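 note: 0 = wells with 2.5 mM tranylcypromine and 1 = vehicle-only wells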
Target sequence (P33261 whole entry, looked up): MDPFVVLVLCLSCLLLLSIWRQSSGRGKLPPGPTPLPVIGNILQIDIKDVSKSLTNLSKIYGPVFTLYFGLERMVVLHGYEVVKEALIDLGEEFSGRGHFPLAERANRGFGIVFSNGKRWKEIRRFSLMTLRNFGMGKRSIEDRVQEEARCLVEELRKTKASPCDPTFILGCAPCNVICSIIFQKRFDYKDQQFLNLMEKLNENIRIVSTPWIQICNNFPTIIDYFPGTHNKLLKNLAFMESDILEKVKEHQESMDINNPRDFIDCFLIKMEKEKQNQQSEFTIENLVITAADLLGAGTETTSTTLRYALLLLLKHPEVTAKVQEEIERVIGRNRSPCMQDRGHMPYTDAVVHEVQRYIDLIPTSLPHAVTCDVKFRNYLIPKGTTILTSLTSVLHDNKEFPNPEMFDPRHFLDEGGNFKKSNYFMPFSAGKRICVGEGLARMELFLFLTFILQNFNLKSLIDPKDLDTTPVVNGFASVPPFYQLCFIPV
CYP2C19 inhib – inhibitors of human CYP2C19; AID 778; inhibition, % at 5 µM; CYP2C19 Supersomes, luciferin-H EGE luminescence, 30 min; P33261; 21% of 96,000 active;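 active = CYP2C19 inhibition above a set limit at 5 µM in the primary screen, cut at about 50% in these data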;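 note: plate controls were negative control wells for no effect and 2.5 mM tranylcypromine positive control for full effect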
MRP reversal – reverses drug resistance mediated by MRP | H69AR cells + 2 uM doxorubicin, CellTiter-Glo, 72 h | 0.04% of 85,000 active | differential viability (reversal), % at 10 µM;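 active = viability drop by adding the cancer drug above about 55%, with treated viability meeting a 40% cutoff, limit read from the data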;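 note: viability without doxorubicin minus viability with 2 µM doxorubicin for each compound; larger differential means the compound sensitizes cells more to doxorubicin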
CYP2C9 activ – increases human cytochrome P450 2C9 activity. recombinant CYP2C9, luciferin-H conversion, luminescence; stronger effect = higher value; factor 1 = untreated enzyme, 0 = blocked. P11712. 1.4% of 96,000 active. AID 1024. activation factor at 5 µM;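 active = activation factor of 2 or more for CYP2C9 at a 5 µM dose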;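 note: 0 = sulfaphenazole-blocked wells and 1 = vehicle-only wells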
MRP1 act – activates MRP-1; H69AR cells + doxorubicin, viability rescue, CellTiter-Glo; viability increase, % at 10 µM; 0.61% of 140,000 active;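 active = viability gain under doxorubicin at or above a set limit, the compound median plus 3 SD, cut at about 4.7% in these data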;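 note: MRP-1 overexpressing cells given doxorubicin 25 µM after compound pretreatment; 18-22 h compound pretreatment then 72 h with doxorubicin before readout; 0% = doxorubicin-only wells and 100% = vehicle-treated cells without doxorubicin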
Starred values were filed as active, the others as inactive; / = not tested or not shown. A selection: hits, their analogues and other compounds. The true share with any hit is near 21%.

SMILES	CYP2C9 inh	CYP2C19 activ	CYP2C19 inhib	MRP reversal	CYP2C9 activ	MRP1 act
CCOc1ccc(N2C(=O)/C(=C/c3cc(OC)c(OC)c(OC)c3)N(CC(=O)OC)C2=S)cc1	42	0.5	54*	-1	0.6	-5
COc1cccc2c(=O)n(CC(=O)Nc3ccccc3)ccc12	16	0.9	10	9	0.8	-3
Cn1nc(-c2ccc(Cl)cc2)c2cc(C(=O)N3CCN(c4ccccn4)CC3)sc21	56*	0.7	32	-17	0.4	-2
COc1cc(/C=N\NC(=O)C2CC3C=CC2C3)ccc1O (centres undefined)	/	/	/	/	/	-2
Nc1cc(N)nc(SCC(=O)c2ccccc2)n1	-3	1	1	-11	1	-3
N#CCOC(=O)c1sccc1-n1cccc1	-95	0.9	9	/	2*	-1
COc1cccc(C2c3c(oc4ccc(Cl)cc4c3=O)C(=O)N2c2cc(C)on2)c1OC (centres undefined)	29	0.7	26	-3	0.7	-2
O=C(c1ccco1)N1CCN(C(=O)c2cc3c(=O)oc4ccccc4c3s2)CC1	61*	0.7	27	18	0.4	-4
Cc1nc2c(-c3ccc(F)cc3)c(C)nn2c(C)c1CCC(=O)N1CCC(Cc2ccccc2)CC1	51*	0.7	30	35	0.5	-4
COc1ccc(C(=O)n2ccc(C)n2)cc1Br	24	0.4	57*	19	0.8	0
COCCNC(=O)CN(c1ccc(C)cc1)S(=O)(=O)c1ccc(SC)cc1	77*	0	98*	1	0.2	0
COC(=O)CNC(=O)CN1C(=O)N(c2cccc(Cl)c2)C(N(O)C(=O)Nc2cccc(Cl)c2)C1(C)C (centres undefined)	21	0.8	17	12	0.8	-3
Cc1ccc(-c2nnc(SCC(=O)NNC(=O)COc3ccccc3C)n2C)cc1	/	/	/	/	/	0
Clc1ccc(/C=N/c2c(-c3ccc(Cl)cc3)nc3n2CCS3)cc1	0	1	0	-29	1	-1
CC(=O)N1c2c(cc(Br)cc2S(=O)(=O)NCC2COc3ccccc3O2)CC1C (centres undefined)	-81	0.3	65*	-3	1.8	-1
CCOC(=O)N1CCN(C(=O)c2ccccc2-c2ccccc2)CC1	/	/	/	-28	/	-6
Cc1sc2ncnc(NCCCn3ccnc3)c2c1C	90*	0.1	92*	18	0.1	-2
CC(=O)/C(=N\Nc1ccccc1)Sc1nncn1C	/	/	/	/	/	-3
Clc1ccc(COc2ccccc2CNCc2cccnc2)cc1	95*	0	97*	/	0	-1
CC(=O)Nc1cc(C(=O)OCC(=O)c2ccc(C)cc2)ccc1C	/	/	/	/	/	-1
CCCCCCn1c(=O)[nH]c2nc3cc(N)ccc3nc2c1=O	/	/	/	/	/	-4
COc1ccc(S(=O)(=O)N2CCCC(C(=O)N3CCCCCC3)C2)cc1 (centres undefined)	-32	0.2	80*	19	1.3	-1
CCc1sc(C(=O)Nc2cccc(C(C)=O)c2)cc1C	/	/	/	/	/	-2
N#C/C(=C\c1cccs1)c1nc2ccccc2[nH]1	/	/	/	/	/	-2
CCOC(=O)CN1C(=O)NC(C)(c2ccc(OC(F)F)cc2)C1=O (centres undefined)	35	0.4	64*	4	0.6	-1
SMILES	CYP2C9 inh	CYP2C19 activ	CYP2C19 inhib	MRP reversal	CYP2C9 activ	MRP1 act
COc1cccc(NC(=O)CNC(C)CCC(C)C)c1 (centres undefined)	26	0.2	79*	0	0.7	-3
O=C(Cc1ccccc1)Nc1cccc(-c2nnc(-c3ccco3)o2)c1	79*	0.2	84*	/	0.2	1
Cc1cccc(OCCn2nc(C(=O)O)c3ccccc3c2=O)c1	68*	0.3	72*	10	0.3	-1
CS(=O)(=O)N(CC(=O)NC1CCCCC1)Cc1ccc(Cl)cc1	-17	0.8	23	19	1.2	-2
CC(=O)Nc1ccccc1OCC(=O)NCCc1ccc(Cl)cc1Cl	/	/	/	/	/	-3
CC12CCC(C(=O)Nc3ccccc3)(C/C1=N\O)C2(C)C (centres undefined)	1	0.2	78*	7	1	0
O=C(CSc1nc2ccccc2[nH]1)Nc1c(F)cccc1F	41	0.5	51*	14	0.6	-2
COc1ccc(C(=O)Nn2c(SCC(=O)N3CCC(C)CC3)nc3ccccc3c2=O)cc1	86*	0.6	39	3	0.1	-3
COc1cccc(CNCC(=O)N2C(C)CCCC2C)c1 (centres undefined)	12	0.5	49	2	0.9	-1
O=C(COC(=O)c1cncc(Br)c1)NCCC1=CCCCC1	72*	0.1	88*	8	0.3	1
CC(NS(C)(=O)=O)C(c1cccs1)N1CCN(C)CC1 (centres undefined)	-4	1	-2	-1	1	-2
CC(C)CC(c1nnnn1CCc1ccccc1)N1CCC(C(N)=O)CC1 (centres undefined)	/	/	/	16	/	-3
O=S(=O)(Nc1ncn[nH]1)c1ccc2ccccc2c1	-4	1.1	-12	-17	1	-2
CCOC(=O)NC(=O)C(=CNc1ccc(C)cc1)C(=O)NC(=O)OCC	/	/	/	/	/	-1
C=CCn1c(SC(CCO)C(=O)NCc2ccco2)nc2sc3c(c2c1=O)CCC3 (centres undefined)	56*	0.9	13	/	0.4	-4
Cc1onc(-c2c(F)cccc2Cl)c1C(=O)Nc1cccc(Cn2cccn2)c1	52*	0.8	23	7	0.5	-1
CCOC(=O)CSc1nc2c(c(-c3ccc(C)o3)c1C#N)CCCC2	47	0.3	70*	/	0.5	-1
Cc1cc(OC(=O)C(c2ccccc2)c2ccccc2)c([N+](=O)[O-])c(=O)[nH]1	/	/	/	/	/	0
N#C/C(=C\c1ccc(OCC(N)=O)cc1)c1ccccc1	/	/	/	/	/	-1
N#Cc1cn(-c2ccccc2)nc1-c1ccco1	32	0.9	14	-3	0.7	-5
C/C(=N\OCC(=O)Nn1c(=O)[nH]c2ccccc2c1=O)c1ccccc1	/	/	/	/	/	-2
O=C(COC(=O)C1(c2ccc(F)cc2)CCCC1)NC1CC1	17	0.4	55*	/	0.8	-1
